# Reference: PubChem BioAssay
# A number with no mark means an inactive call. For some of these results: Results with a measured potency or affinity are listed apart. Activity calls are given as the source filed them. Unless noted, how the calls were made is not given here.
# Legend:
# [1] = antimalarial activity against Dd2 strain (AID 2302;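 active means growth inhibition above 50% at the single 2 µM test dose, taken to imply half-maximal potency below 2 µM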;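 further: 0% = DMSO untreated growth and 100% = chloroquine plus artemisinin killed control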); settings: P. falciparum Dd2 in RBCs, LDH growth readout, 72 h; at 2 µM; hits give high values
# [2] = HepG2 cytotoxicity, primary screen, cytotoxicity control for P. falciparum antimalarial project, cell-based, ATP luminescence (AID 2303;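 active means inhibition above 50%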;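 further: 0% = DMSO wells and 100% = digitonin-killed cells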); settings: HepG2 viability, 24-48 h, at 10 µM, hits give high values
# [3] = target: L-lactate dehydrogenase (Plasmodium falciparum (isolate CDC / Honduras)) (UniProt Q27743); test: PfLDH activity inhibition – cell lysate, 3D7 strain, counter-screen for P. falciparum growth inhibition project (AID 2304);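 further: 0% = vehicle and 100% = reference inhibitor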; settings: P. falciparum 3D7 crude extract, LDH APAD/NBT absorbance; at 2 µM; hits give high values
# [4] = inhibition of 3D7 malaria parasite growth – strain 3D7 (AID 2306);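 further: 0% = DMSO wells and 100% = chloroquine plus artemisinin control wells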; settings: P. falciparum 3D7 erythrocytic growth, LDH absorbance, 72 h; at 2 µM; hits give high values
# [5] = target: Calcium-dependent protein kinase 1 (Plasmodium falciparum (isolate 3D7)) (UniProt P62344); test: PfCDPK1 kinase inhibitors, biochemical, TCAMS library (AID 1159585; cut-off not given, nearly all actives have IC50 up to about 0.98 µM;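 further: inhibitors leave more ATP so luminescence rises with inhibition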); settings: recombinant PfCDPK1, Kinase-Glo ATP depletion luminescence
# [6] = target: Plasmodium falciparum protein kinase 6 (PK6, PF3D7_1337100) (UniProt Q8IDW1); test: PfPK6 kinase inhibitors, biochemical, TCAMS library (AID 1159586); settings: recombinant PfPK6, Kinase-Glo ATP depletion luminescence
# [7] = target: Protein kinase 7 (PK7), Plasmodium falciparum 3D7 (PF3D7_0213400) (UniProt Q7YTF7); test: inhibition of Plasmodium PK7 catalytic activity – biochemical, TCAMS antimalarial set, Kinase-Glo luminescence (AID 1159587); settings: recombinant PfPK7, Kinase-Glo ATP depletion luminescence
# [8] = target: Calcium-dependent protein kinase 4 (Plasmodium falciparum (isolate 3D7)) (UniProt Q8IBS5); test: PfCDPK4 kinase inhibitors, biochemical, TCAMS library (AID 1159588; cut-off not given, nearly all actives have IC50 up to about 0.91 µM); settings: recombinant PfCDPK4, Kinase-Glo ATP depletion luminescence
# Chain of Calcium-dependent protein kinase 4 (Plasmodium falciparum (isolate 3D7)) (Q8IBS5 whole entry, looked up): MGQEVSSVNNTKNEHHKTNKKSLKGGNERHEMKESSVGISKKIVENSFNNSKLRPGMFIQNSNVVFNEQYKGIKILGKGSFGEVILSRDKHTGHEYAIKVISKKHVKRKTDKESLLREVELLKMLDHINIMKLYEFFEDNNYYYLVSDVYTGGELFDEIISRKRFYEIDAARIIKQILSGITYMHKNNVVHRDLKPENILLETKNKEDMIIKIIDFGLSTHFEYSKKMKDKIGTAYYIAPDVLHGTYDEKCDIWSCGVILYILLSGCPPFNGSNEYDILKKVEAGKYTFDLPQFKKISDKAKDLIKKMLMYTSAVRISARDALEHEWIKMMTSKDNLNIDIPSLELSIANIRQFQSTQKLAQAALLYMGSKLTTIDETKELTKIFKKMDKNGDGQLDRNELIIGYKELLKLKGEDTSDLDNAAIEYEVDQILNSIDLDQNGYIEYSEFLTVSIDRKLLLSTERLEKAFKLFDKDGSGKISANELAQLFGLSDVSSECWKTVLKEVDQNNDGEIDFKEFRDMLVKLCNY
# Chain of Calcium-dependent protein kinase 1 (Plasmodium falciparum (isolate 3D7)) (P62344 whole entry, looked up): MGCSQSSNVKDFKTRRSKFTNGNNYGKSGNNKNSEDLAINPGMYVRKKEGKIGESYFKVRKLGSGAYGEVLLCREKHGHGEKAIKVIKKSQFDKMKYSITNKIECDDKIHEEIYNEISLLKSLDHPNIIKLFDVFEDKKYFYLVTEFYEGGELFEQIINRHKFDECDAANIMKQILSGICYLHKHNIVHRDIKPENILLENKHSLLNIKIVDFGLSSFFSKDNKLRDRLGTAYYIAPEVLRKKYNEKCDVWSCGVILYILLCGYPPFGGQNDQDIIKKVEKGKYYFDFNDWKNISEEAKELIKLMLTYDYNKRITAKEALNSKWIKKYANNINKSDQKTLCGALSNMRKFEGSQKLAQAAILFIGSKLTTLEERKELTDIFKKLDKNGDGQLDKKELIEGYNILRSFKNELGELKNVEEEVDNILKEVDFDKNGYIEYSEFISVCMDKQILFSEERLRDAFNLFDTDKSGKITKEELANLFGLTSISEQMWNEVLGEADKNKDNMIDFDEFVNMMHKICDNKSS
# Chain of Protein kinase 7 (PK7), Plasmodium falciparum 3D7 (PF3D7_0213400) (Q7YTF7 1-343): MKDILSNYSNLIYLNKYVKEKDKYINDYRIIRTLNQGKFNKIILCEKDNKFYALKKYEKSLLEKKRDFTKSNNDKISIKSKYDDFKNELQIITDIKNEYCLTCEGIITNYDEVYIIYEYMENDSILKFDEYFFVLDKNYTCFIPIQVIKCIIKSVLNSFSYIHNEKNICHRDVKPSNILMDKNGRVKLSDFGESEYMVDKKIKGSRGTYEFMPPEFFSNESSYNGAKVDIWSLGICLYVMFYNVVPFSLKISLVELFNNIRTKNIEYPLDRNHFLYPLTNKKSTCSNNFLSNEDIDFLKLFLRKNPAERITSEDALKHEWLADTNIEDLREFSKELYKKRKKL
# Chain of L-lactate dehydrogenase (Plasmodium falciparum (isolate CDC / Honduras)) (Q27743 whole entry, looked up): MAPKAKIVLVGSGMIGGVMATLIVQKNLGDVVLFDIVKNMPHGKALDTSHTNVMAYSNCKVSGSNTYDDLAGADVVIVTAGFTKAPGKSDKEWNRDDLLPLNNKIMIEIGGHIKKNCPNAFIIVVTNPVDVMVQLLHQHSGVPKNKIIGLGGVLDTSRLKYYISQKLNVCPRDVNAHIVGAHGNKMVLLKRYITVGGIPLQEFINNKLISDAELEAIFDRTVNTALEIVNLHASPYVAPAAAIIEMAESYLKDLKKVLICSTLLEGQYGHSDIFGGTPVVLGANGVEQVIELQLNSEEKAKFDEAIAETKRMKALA
# Chain of Plasmodium falciparum protein kinase 6 (PK6, PF3D7_1337100) (Q8IDW1 1-305): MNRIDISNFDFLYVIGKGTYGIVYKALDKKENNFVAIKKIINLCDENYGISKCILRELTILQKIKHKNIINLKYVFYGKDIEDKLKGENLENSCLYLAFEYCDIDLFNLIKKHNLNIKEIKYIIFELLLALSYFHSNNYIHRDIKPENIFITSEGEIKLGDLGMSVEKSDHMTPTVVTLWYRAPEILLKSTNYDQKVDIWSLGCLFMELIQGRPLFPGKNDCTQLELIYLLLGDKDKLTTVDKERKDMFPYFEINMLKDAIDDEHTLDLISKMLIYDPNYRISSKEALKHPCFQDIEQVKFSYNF
Structure (SMILES),growth inhibition [1],inhibition [2],inhibition [3],growth inhibition [4],outcome [5],outcome [6],outcome [7],outcome [8]
CN(C)CCN(C)Cc1ccc(-c2cccc(NC(=O)c3cccc(C#N)c3)c2)cc1,11%,23%,-4%,94% (active),inactive,inactive,inactive,inactive
Cc1ccccc1NC1=NC(=S)N(c2cccc(C(F)(F)F)c2)C12CCC(C(C)(C)C)CC2 (stereo not drawn),25%,9%,5%,95% (active),inactive,inactive,inactive,inactive
CCN1C(=O)C(CC(=O)Nc2cccc(Cl)c2)N(Cc2ccc(OC)c(OC)c2)C1=S (stereo not drawn),68% (active),13%,-8%,100% (active),inactive,inactive,inactive,inactive
COc1ccc(Nc2ncc3c(-c4cccc(NC(=O)Cc5cccc(F)c5)c4)c[nH]c3n2)cc1OC,68% (active),24%,2%,101% (active),inactive,inactive,inactive,inactive
COc1ccc(CN(C)CCOc2ccc(NC(=O)c3cccc4c(=O)cc(-c5ccccc5)[nH]c34)cc2)cc1OC,44%,13%,-3%,98% (active),inactive,inactive,inactive,inactive
O=C(NC1CCN(CCC(NC(=O)c2ccccc2)c2ccc(Cl)c(Cl)c2)CC1)c1ccc(Cl)cc1 (stereo not drawn),36%,17%,-2%,97% (active),inactive,inactive,inactive,inactive
Clc1ccc(-c2cc(-c3csc(NCCN4CCCCC4)n3)on2)cc1,30%,81% (active),-9%,91% (active),inactive,inactive,inactive,inactive
Oc1ccc2nc(NCCCc3ccccc3)nc(NCCc3ccccc3)c2c1,88% (active),31%,-3%,99% (active),inactive,inactive,inactive,inactive
COc1ccc(-c2ccc(NC(=O)c3ccc(C#N)cc3)cc2)cc1CN1CCC(O)CC1,28%,24%,7%,94% (active),inactive,inactive,inactive,inactive
OCC1CCN(Cc2cccc(-c3ccc(-c4nc5ccc(F)cc5[nH]4)cc3)c2)CC1,86% (active),11%,4%,101% (active),inactive,inactive,inactive,inactive
COc1cc(Cc2cnc(N)nc2N)ccc1OCc1ccc(F)c(F)c1,31%,10%,3%,90% (active),inactive,inactive,inactive,inactive
COc1ccc(CNC2CCN(C)CC2)cc1-c1ccc(S(=O)(=O)NCc2ccccc2)c(F)c1,97% (active),53% (active),4%,101% (active),inactive,inactive,inactive,inactive
CC1(C)N=C(N)N=C(N)N1OCc1cccc(Cl)c1Cl,75% (active),68% (active),-1%,92% (active),inactive,inactive,inactive,inactive
CCCCCCOc1ccc(C(=O)NCCCC2CCN(CCCCCNC(=O)C=Cc3ccc(Cl)c(Cl)c3)CC2)cc1,25%,22%,-2%,94% (active),inactive,inactive,inactive,inactive
Cc1[nH]c(C)c(-c2ccc(-c3ccc(Cl)cc3)nc2)c(=O)c1Br,96% (active),21%,3%,97% (active),inactive,inactive,inactive,inactive
COc1cc(-c2cc3cc(Cl)c(Cl)cc3[nH]2)ccc1C(=O)NCCC1CCCN1C (stereo not drawn),41%,20%,-5%,91% (active),inactive,inactive,inactive,inactive
CN(C)c1ccc(-c2cscc2C(=O)NC2CCCN(Cc3cccnc3)C2)cc1 (stereo not drawn),70% (active),5%,0%,89% (active),inactive,inactive,inactive,inactive
OC(CNc1ccnc(Nc2ccc(Cl)cc2)n1)c1cccc(C(F)(F)F)c1 (stereo not drawn),84% (active),9%,4%,101% (active),inactive,inactive,inactive,inactive
O=C(Cc1ccc(NC(=O)c2ccc(O)c(-c3ccc(Cl)c(Cl)c3)c2)cc1)NCCc1ccc(Cl)c(Cl)c1,88% (active),-6%,2%,99% (active),inactive,inactive,inactive,inactive
Cc1cc(N[C@@H](CC(C)C)C(=O)NCc2cccs2)nc(NCCc2cccs2)n1,13%,-3%,-4%,92% (active),inactive,inactive,inactive,inactive
O=C(Nc1cccc(C(F)(F)F)c1)NC1CCN(c2ccnc3cc(Cl)ccc23)CC1,47%,13%,-2%,101% (active),inactive,inactive,inactive,inactive

Structure (SMILES),growth inhibition [1],inhibition [2],inhibition [3],growth inhibition [4],outcome [5],outcome [6],outcome [7],outcome [8]
Nc1nc(N)c2c(Cc3ccc(Br)cc3)cccc2n1,20%,28%,0%,99% (active),inactive,inactive,inactive,inactive
COc1c(C2CCN(CCCCNC(=O)c3ccc(-c4ccc(C#N)cc4)nc3)CC2)ccc2c1CCCC2,67% (active),54% (active),-2%,95% (active),inactive,inactive,inactive,inactive
Cc1nnc(-c2ccc3ccccc3c2)c2cn(-c3cccc([N+](=O)[O-])c3)nc12,67% (active),29%,3%,91% (active),inactive,inactive,inactive,inactive
Cc1ccc(-c2nc(NC(=O)Nc3ccc(C(F)(F)F)cc3)sc2C)cc1Cl,86% (active),29%,-5%,99% (active),inactive,inactive,inactive,inactive
CCCC(CNCc1cccc(OC(F)(F)C(F)F)c1)CNc1cc(=O)c2ccccc2[nH]1 (stereo not drawn),94% (active),-1%,1%,101% (active),inactive,inactive,inactive,inactive
COc1ccc2nccc([C@@H](O)CN3CCC(NCCNc4cccc(F)c4)CC3)c2c1,73% (active),11%,0%,98% (active),inactive,inactive,inactive,inactive
Cc1ccc(Nc2nc(C)cc(Nc3cccc(NS(C)(=O)=O)c3)n2)cc1,8%,-3%,0%,96% (active),inactive,inactive,inactive,inactive
COc1cc(CC2c3cc(O)c(Cl)cc3CCN2C)c(OC)cc1C (stereo not drawn),88% (active),10%,0%,99% (active),inactive,inactive,inactive,inactive
NC(N)=NN=Cc1cc2ccccc2c2ccccc12,63% (active),25%,4%,100% (active),inactive,inactive,inactive,inactive
NC(N)=NN=Cc1c2ccc(Cl)cc2c(Cl)c2ccc(Cl)cc12,90% (active),28%,0%,100% (active),inactive,inactive,inactive,inactive
CCCCOc1ccccc1C(=O)NCc1csc(-c2ccccc2)n1,91% (active),17%,0%,93% (active),inactive,inactive,inactive,inactive
CCOC(=O)c1cc(Cl)cc(Cl)c1OCCCON1C(N)=NC(N)=NC1(C)C,97% (active),70% (active),-6%,93% (active),inactive,inactive,inactive,inactive
Oc1cc(Nc2ccnc3cc(-c4ccc(CN5CCCCC5)o4)c(Cl)cc23)c(Cl)cc1F,64% (active),-10%,-5%,102% (active),inactive,inactive,inactive,inactive
CCCCCCN1CCN(Cc2cccc(NC(=O)c3ccc(Cl)c(Cl)c3)c2)CC1,51% (active),31%,-4%,85% (active),inactive,inactive,inactive,inactive
Cc1cccc2[nH]c(-c3ccc(-c4cccc(NC(=O)Nc5ccc(Cl)c(Cl)c5)c4)s3)nc12,36%,46%,-1%,101% (active),inactive,inactive,inactive,inactive
CCC(ON1C(N)=NC(N)=NC1(C)C)c1ccc(Cl)cc1 (stereo not drawn),90% (active),68% (active),3%,91% (active),inactive,inactive,inactive,inactive
Oc1ccc(CCNc2nc(NCCCOc3ccccc3-c3ccc(C(F)(F)F)cc3)nc(N3CCNCC3)n2)cc1,49%,64% (active),0%,101% (active),inactive,inactive,inactive,inactive
O=C(NC1CCN(c2ccc(F)cc2[N+](=O)[O-])CC1)c1cccs1,91% (active),-9%,-1%,90% (active),inactive,inactive,inactive,inactive
c1ccc(Oc2ccc(Nc3ccnc4cc(-c5ccc(CN6CCNCC6)o5)ccc34)cc2)nc1,99% (active),7%,-1%,100% (active),inactive,inactive,inactive,inactive
CCCC(C)Nc1nc(C)cc(N[C@@H](Cc2ccccc2)C(=O)NCc2cccc(F)c2)n1 (stereo partly drawn),75% (active),9%,-2%,100% (active),inactive,inactive,inactive,inactive
